Bioassay records as filed in PubChem.
The full list was thinned out, with hits kept by preference.
Pf Dd2 growth – inhibitors of Plasmodium falciparum Dd2 growth | P. falciparum Dd2 growth, SYBR Green, 72 h | AID 1347417 | Potency, µM (doses to about 28.9 µM), most hits filed as inhibitors | 120,000 tested, 4.3% active; active means well fitted inhibition curve with a large enough effect; further: nearly all actives have a fitted effect of over 65% in size
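Readout: SYBR Green fluorescence, 485 nm excitation, 535 nm emission, after ~16 h lysis at 37C. Before that, Dd2-infected red cells (2.5% hematocrit) grew 72 h with compound, 29 uM top final concentration.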
A number is an active result; - = inactive; [ ] = remark or other dose.

SMILES	Pf Dd2 growth
O=C(C1CCC(Cn2c(=O)c3sccc3n(Cc3cccc(F)c3)c2=O)CC1)N1CCCCC1 (stereo not given)	8.9µM
CC(C)Cc1nc2nccc(-c3ccccc3)n2n1	-
CC(=O)Nc1ccc(CN2CCn3c(nnc3C3CCNCC3)C2)cc1	-
CC(C)CCNC(=O)CC1Sc2ncccc2N(C)C1=O (stereo not given)	-
COc1ccc(CC(=O)N2CCC3(C2)C(=O)N(CCc2ccccc2)c2ccccc23)cc1 (stereo not given)	-
Cn1c(=O)c2c(nc(SCC(=O)Nc3ccc(OC(F)(F)F)cc3)n2Cc2cccc(C(F)(F)F)c2)n(C)c1=O	11µM
CCc1nc2c(c(-c3ccc(Cl)cc3)n1)CCN(C(=O)c1ccccc1OC)CC2	-
COCCN1C(=O)CCC2(C(=O)Nc3cc(OC)cc(OC)c3)CCCC=C12 (stereo not given)	-
Cc1ccc2nc(C(=O)N[C@H]3COC[C@H]3Cc3cc(C)no3)cn2c1	-
Cc1ccc(C2C=C(c3ccc(F)cc3)Nc3nc(CCCO)nn32)cc1 (stereo not given)	8.9µM
CCOC(=O)c1c(C)oc2nc(C)nc(Nc3cccc(OC)c3)c12	-
CCOc1cccc(CNC(=O)c2noc(-c3ccc(C)cc3)n2)c1	-
Cn1cccc1C(=O)N1CCCC(c2nc(CCOCC3CCOCC3)no2)C1 (stereo not given)	-
CCCC(O)c1nc2ccccc2n1CCCOc1ccc(Cl)cc1 (stereo not given)	5µM
Cc1ccccc1NC(=O)c1c(C)oc2ccc(O)c(CN3CCCCCC3)c12	2.5µM
COc1ccc(C2C=C(c3ccccc3)Nc3nc(NS(=O)(=O)c4ccc(C)cc4)nn32)cc1 (stereo not given)	-
Nc1c(C(=O)Nc2cccc(C(F)(F)F)c2)c2ccccn2c1C(=O)c1ccccc1	-
CCCN(CCC)CCCNC(=O)C1CCN(S(=O)(=O)CC)CC1	-
CC(C)(C)C(=O)N1CCCC2(CN[S+](=O)([O-])c3cccnc3O2)C1 (stereo not given)	-
Fc1ccc(-c2noc(-c3nnn4c3COC(c3ccc(Cl)cc3)C4)n2)cc1F (stereo not given)	-
COc1cccc(NC(=O)C2N(C(C)C)C(=O)C23CCCC3)c1 (stereo not given)	-
FC(F)(F)C1CN(c2cc(N3CCOCC3)ncn2)CCO1 (stereo not given)	-
COc1cc2c(cc1-c1c(-c3ccccc3)ncn1CCCO)CCC2	13µM
CCOc1ccc(C(=O)Nc2ccc3c(c2)CCCN3S(=O)(=O)c2ccc(C)cc2)cc1	-
O=C(Nc1cccc2ccccc12)O[C@@H]1CO[C@H]2[C@@H]1OC[C@@H]2NC(=O)C1CCC1	-
SMILES	Pf Dd2 growth
Cc1nnc([C@H]2CCN(Cc3ccccc3)C2)o1	-
Cc1ccc(CNc2nc3ccccc3c3nc(-c4cccc(C)c4)nn23)cc1	-
Cn1ccnc1CN1C[C@@H]2C[C@H]1C(=O)N(Cc1ccccn1)c1ccccc1O2	-
N#Cc1cccnc1N1CC[C@@H](N2CCC(O)CC2)[C@H](O)C1	-
Cc1ccc(C2=NC3(CCN(C(=O)c4ccoc4)CC3)ON2)cc1	-
O=C1NCc2ccccc2CC12CCCN(Cc1c(Cl)cncc1Cl)C2 (stereo not given)	-
C[C@H]1[C@@H]2[C@@H](O)C([C@H](C)C(=O)NCc3ccco3)CC[C@@]2(C)CC[C@@H]1NC(=O)c1ccccn1 (stereo not given in full)	-
Cc1cccc(OCC2(CNCc3ccccn3)C[C@@H](O)[C@@H](O)C2)n1 (stereo not given in full)	-
COc1ccc(-c2cc(-c3cccc(C(N)=O)c3)cn3cncc23)cc1	3.5µM
O=C1N(Cc2ccccc2)c2ccccc2C12CCN([S+](=O)([O-])c1ccccc1)C2 (stereo not given)	-
COC(=O)c1ccc(C2Nc3c(C)cccc3-c3cc(C)nn32)cc1 (stereo not given)	0.45µM
Cc1cc(C)cc(-c2ccccc2CN)c1	13µM
O=C(Nc1ccc(Cl)cc1Cl)c1cnn2c1CN(C(=O)c1ccccc1)CC2	-
CC(=O)NC1CC2(CCN(C(=O)c3c(C)noc3C)CC2)Oc2ccccc21 (stereo not given)	-
Cc1cc(C)cc(OCCn2c(CCNC(=O)C3CCCCC3)nc3ccccc32)c1	-
CC(=O)N1CCN(C(=O)C[C@@H]2C[C@@H](C(C)C)[C@H](CNC(=O)C3CC3)C=C2C)CC1	-
CC(=O)N1C[C@@H](C(=O)N2CCN(c3ccccn3)CC2)[C@H](c2nc(C)no2)C1	-
Cn1cc(C(=O)NCC2CN(C(=O)c3ccccc3)CC23CN(c2ccccc2)C3)cn1 (stereo not given)	-
COc1ccc(CN2Cc3[nH]nc(-c4ccccc4)c3CC2=O)cc1	-
COCCn1c(C)cnc1CC1CCCN(C(=O)c2ccnn2C)C1 (stereo not given)	-
O=C(NCc1ccc2c(c1)CCN2C(=O)c1ccc(F)cc1)c1ccco1	2.82µM
Cc1cc(C)c([S+](=O)([O-])c2nnn3c2nc(NCc2ccncc2)c2ccccc23)c(C)c1	2.2µM
COCCOC(=O)C1=C(C)N=C2SC=C(CC(=O)NCc3cccc(F)c3)N2C1c1ccccc1 (stereo not given)	-
CN(C)C[C@@H]1CN(S(C)(=O)=O)C[C@H]1NC(=O)c1ccc(Cn2ccnc2)o1	-
c1cn(-c2ccc(-c3nc(C4CCOC4)no3)cc2)cn1 (stereo not given)	-
SMILES	Pf Dd2 growth
Cc1cc(Cl)cc(Cl)c1CNCC1(O)CCCNC1 (stereo not given)	7.94µM
COc1ccc(CN2CCC3(C2)C(=O)N(Cc2ccccc2)c2ccccc23)cc1 (stereo not given)	-
CCOC(=O)N1CCc2c(sc3c2c(=O)n(-c2ccccc2)c(=O)n3CC(=O)Nc2ccc(OC)cc2OC)C1	4.5µM
CS(=O)(=O)N1CCC(NC(=O)CCc2cc3n(n2)CCCNC3)CC1	-
CN(C)C(=O)c1cccnc1OC1CCN(C(=O)c2ccc(F)c(F)c2)C1 (stereo not given)	-
O=C(NCCCN1CCOCC1)c1ccc(N2CC3CC(C2)[C@H]2CCCC(=O)N2C3)nc1 (stereo not given in full)	-
CCC1=C(C(=O)OC)C(c2ccccc2)N2C(CC(=O)NCc3cccc(F)c3)=CSC2=N1 (stereo not given)	4µM
COc1ccc(-c2ccc3onc(C)c3n2)cc1OC	-
O=C1NCCCCCN(C(=O)Nc2ccccc2)[C@H]2CCCC[C@@H]12	-
Cc1[nH]ncc1CNC(=O)CCc1ccc2c(c1)CN(C(=O)NC(C)C)CCO2	-
COc1cccc(-c2ccc3c(N)c(C(=O)Nc4ccccc4C)sc3n2)c1	-
CCOC(=O)c1c(C)oc2ncnc(N3CCN(c4cccc(Cl)c4)CC3)c12	-
CN(C)C(=O)CCC(=O)N1CCN(Cc2ccccc2)CC(O)C1 (stereo not given)	-
COc1cccc(-c2ncc3c(n2)OCCN(Cc2ccc(F)cc2F)C3=O)c1	-
